# Pf growth 48h = Primary qHTS for delayed death inhibitors of the malarial parasite plastid, 48 hour incubation | P. falciparum luciferase growth in erythrocytes, 48 h | Potency, µM (series often up to 28.7 µM), without a hit: at the top dose activity change, negative = inhibition, usual class: inhibitors | actives 5.9% (n = 310,000); note: potency is the fitted concentration of half-maximal effect; % is set by controls: 0 for no effect and ±100 for the full control effect
#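 Erythrocytes infected with P. falciparum carrying an integrated firefly luciferase reporter (2% hematocrit, 0.1% parasitemia final) were exposed to compounds in RPMI 1640 with 0.5% Albumax at 37 C, 5% CO2. Growth inhibition was scored as reduced luminescence.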
# Shiga inhibitor = A qHTS for Small Molecule Inhibitors of Shiga Toxin; inhibition, % at 38.7 µM; actives 9.2% (n = 290,000); AID 2315, 2010; Vero cells, Shiga toxin protein synthesis inhibition reporter; in the data active = inhibition mostly above about 28%, no sharp cut-off; inactive = mostly below about 43%; note: 0% is about no effect
# Pf growth 96h = Primary qHTS for delayed death inhibitors of the malarial parasite plastid, 96 hour incubation. P. falciparum luciferase reporter growth, 96 h. Potency, µM (series often up to 28.7 µM), for the others: at the top dose activity change, negative = inhibition, usual class: inhibitors. actives 6.9% (n = 320,000). AID 504834, 2011; note: potency is the fitted concentration of half-maximal effect; % is set by controls: 0 for no effect and ±100 for the full control effect
#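 Erythrocytes infected with luciferase-expressing P. falciparum were dispensed at 2% hematocrit and 0.05% parasitemia (final), then incubated with compounds 96 hours at 37 C in 5% CO2. Luminescence after detection reagent addition reported growth.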
# CHX counter = Cycloheximide Counterscreen for Small Molecule Inhibitors of Shiga Toxin | cell reporter, cycloheximide protein synthesis inhibition counterscreen | max response, % | actives 12% (n = 300,000); in the data active = max response mostly above about 13%, no sharp cut-off; inactive = mostly below about 14%; note: read at 38.3 µM for the half of the compounds with a filed dose; 0% is about no effect
# MARV entry inh = qHTS for inhibitors of binding or entry into cells for Marburg Virus. Marburg virus pseudotyped entry inhibition, cell reporter. Potency, µM (highest dose often 37.8 µM), without a hit: at the highest dose activity change, negative = inhibition, actives largely listed as inhibitors. actives 1.8% (n = 300,000); calls by dose curve; tested in HEK293 cells; note: potency is the fitted concentration of half-maximal effect; % is set by controls: 0 for no effect and ±100 for the full control effect
# LASV entry inh = qHTS for Inhibitors of binding or entry into cells for Lassa Virus | Lassa virus pseudotype entry inhibition, cell reporter | Potency, µM (doses to about 37.9 µM), without a hit: top-dose activity change, negative = inhibition, usual class: inhibitors | actives 1.2% (n = 300,000); calls by dose curve; tested in HEK293 cells; note: potency is the fitted concentration of half-maximal effect; % is set by controls: 0 for no effect and ±100 for the full control effect; nearly all actives have a fitted effect of over 50% in size
# * = called active by the depositor; ? = inconclusive; . = no result given; [ ] = remark or other dose. An excerpt weighted towards active compounds, which were near 19% of everything screened. Unless noted, calls come from the whole dose curve; as a rule, active = well fitted inhibition curve with a large enough effect; inconclusive = small, poorly fitted or top-dose-only effect, or another doubt; inactive = no such curve, though single readings can be large or run the other way.
SMILES,Pf growth 48h,Shiga inhibitor,Pf growth 96h,CHX counter,MARV entry inh,LASV entry inh
CCc1ccc(-c2nnn(CCC#N)n2)cc1,35.9%,39.5*,-14.4%,29.5*,11.6%[46.1 µM],0.3%[46.1 µM]
C/C(=N\NC(=O)c1ccco1)c1ccc(NC(=O)c2ccccc2)cc1,325.1%,72.4*,13.1µM*,35.5*,-23.2%[46.1 µM],?
CCOC(=O)C(O)(c1ccc(N(C)C(=O)COc2ccccc2)cc1)C(F)(F)F (stereo not given),.,.,.,.,14.3%,?
CC(C)c1oc(=O)cc2c1[C@@H](O)[C@H]1OC(=O)[C@@]3(C)CC[C@@H](O)[C@@]2(C)C13 (stereo not given in full),2.94µM*,-29.2,2.62µM*,-4.0,?,?
O=C(NCCC1=CCCCC1)C(=O)NCc1ccccc1Cl,25.8%,-3.6,59.5%,1.9,22.6%,3.2%
COc1ccccc1CNC(=O)CSc1ccccc1,-28.6%,49.8*,25.6%,18.7*,-25.5%[46.1 µM],-23.5%
O=[N+]([O-])c1ccc(NC(=S)N2CCN(c3ccccc3)CC2)cc1,13.7%,-3.5,15.7%,-0.9,5.3%,24.3%
COc1ccc(-n2nnnc2SCC(=O)NCCc2ccc(OC)c(OC)c2)cc1,-12.8%,13.4,5.22µM*,0.3,13.2%,-28.2%
O=C(Cc1ccccc1)NC1(Cc2ccc(O)cc2)CCCCC1,-27.9%,-6.1,-0.6%,-4.2,-20.0%[46.1 µM],1.3%[46.1 µM]
O=C(NCc1nnc(SCc2ccc(F)cc2)n1-c1ccc(F)cc1)C12CC3CC(CC(C3)C1)C2,?,-1.9,?,-0.4,8.91µM*,?
Clc1cccc(N/N=C/c2ccc(N3CCOCC3)cc2)c1,-22.1%,31.6,?,37.7*,16.8%,11.9%
CCC(C)(C)n1nnnc1C(c1cc2cccc(C)c2[nH]c1=O)N1CCCC1 (stereo not given),?,-4.1,-8.5%,1.4,-6.1%,3.3%
COC(=O)C(C(=O)OC)=C(/C=C/N(C)C)N(C)C,6.6%,-29.0,.,-5.1,-21.1%,3.7%
O=c1c2ccccc2ccc2ccccc12,15.6%,.,22.3%,.,.,.
Cc1cnc(CNC(=O)c2ccc3oc(C(C)C)nc3c2)[nH]1,6.3%,20.0,?,13.5,.,.
CC1CCCN(CCCCOc2cccc(Br)c2)C1 (stereo not given),?,-7.7,?,1.6,2.91µM*,3.26µM*
O=C(CSc1n[nH]c(-c2ccncc2)n1)Nc1ccc(F)cc1,11.5%,0.9,-1.6%,-1.4,-5.8%,9.3%
O=C1Nc2ccccc2N2CCCC12 (stereo not given),?,-20.0,?,-1.7,.,.
COC(=O)c1cccc(NC(=O)c2cc(OC)c(OC)c(OC)c2Br)c1,5.8%,20.0,277.5%,4.8,-29.2%[46.1 µM],?
Oc1cc(Nc2ccc(N3CCCCC3)cc2)cc2cccnc12,0.104µM*,.,0.0928µM*,.,.,.
Cc1nc(C)c(-c2csc(NCc3ccccc3)n2)s1,?,30.8,-8.7%,32.6*,-10.9%,20.1%
O=C(/C=C/c1ccccc1)Nc1ccc(C(=O)N2CCCCC2)cc1,1.8%,44.4*,-4.8%,13.6,?,-10.7%[46.1 µM]
CCC(Sc1nc2ncnc(N)c2[nH]1)C(=O)O (stereo not given),-5.0%,-8.1,?,-0.5,-3.4%[46.1 µM],?
O=C(c1ccccc1F)N1CCN(Cc2nc3sc4c(c3c(=O)[nH]2)CCCC4)CC1,-23.1%,-4.2,-23.9%,-2.5,?,?
Cc1cccc(NC(=O)Nc2cccc(C#N)c2)n1,35.8%,21.5,?,35.6*,.,.
SMILES,Pf growth 48h,Shiga inhibitor,Pf growth 96h,CHX counter,MARV entry inh,LASV entry inh
CC(=O)N1CCN(S(=O)(=O)c2cccc(C(=O)N(Cc3ccccc3)c3cccc(C)c3)c2)CC1,?,.,8.28µM*,.,?,-0.2%
COc1ccc(CCNCC(O)COc2cccc(Br)c2)cc1OC (stereo not given),?,0.9,9.28µM*,-5.3,?,-9.6%
Cc1cc(C(=O)N2CCc3ccccc3C2)n[nH]1,55.2%,53.3*,-14.7%,23.8*,.,.
Nc1c(-c2cccs2)cnn1-c1nc(-c2ccc(Cl)cc2Cl)cs1,0.0%,15.3,?,-2.2,?,-4.5%
COc1ccc2c(c1)C(=O)N(c1ccccc1OC)C(=O)C2(C)C,.,-17.4,46.0%,-3.3,-3.7%,-10.7%
N#Cc1c(-c2ccncc2)c2c([nH]c1=O)-c1ccccc1OC2,-7.7%,-3.6,-5.3%,-1.0,.,.
CCN(CC)c1ccc2cc(-c3nc4ccccc4n3C)c(=O)oc2c1,.,80.5*,43.4%,36.9*,36.8%,-1.4%
O=C(CCc1ccccc1)NCC(=O)N/N=C/c1ccc2c(c1)OCO2,17.5%,53.2*,0.3%,19.2*,?,1.6%
Cc1ccc(NC(=O)C2CCCN(S(=O)(=O)c3cccnc3)C2)c(C)c1 (stereo not given),?,-3.9,-12.6%,-3.8,-12.9%[46.1 µM],-22.7%[46.1 µM]
c1ccc(-c2csc(NC3=NCCCCC3)n2)cc1,89.3%,35.4,90.5%,42.8*,?,11.7%
CCC(C(=O)NCCCN1CCN(C)CC1)n1nc(C)c2sc3ccccc3c2c1=O (stereo not given),?,-10.4,3.0%,0.5,.,.
O=C1CCC(=O)N1OCCCOc1ccc(Br)cc1Cl,-0.7%,17.8,0.3%,29.5*,20.4%,-4.8%
COc1cc(/C=N/Nc2nc(C)cc(C)n2)cc(OC)c1OC,-9.0%,21.6,?,4.1,.,.
CC(C)CCNC(=O)C(=O)Nc1ccc2c(c1)N(S(=O)(=O)c1cccs1)CCC2,5.86µM*,.,?,.,?,?
O=C(NCC1COc2ccccc2O1)c1cccc(S(=O)(=O)N2CCOCC2)c1 (stereo not given),-2.8%,.,?,.,-2.9%,-28.2%
COc1ccc(-c2csc(N3CCN(c4cc5c(cc4Cl)nc(-c4ccncc4)n5CCOCCO)CC3)n2)cc1,?,-6.1,3.7µM*,-5.6,.,.
Cc1ccc(CCC(=O)Nc2ccccc2F)s1,90.0%,92.6*,7.5%,32.4*,6.7%[46.1 µM],?
Cc1c(C(=O)Nc2cccc(F)c2)cnn1-c1ccccc1,262.1%,63.6*,-11.2%,39.0*,?,?
CNCCc1nc(N)n[nH]1,.,-9.7,36.5%,0.9,17.0%,-12.6%

# Screens from PubChem BioAssay.
